Measured values as given in PubChem BioAssay.
Activity calls are given as the source filed them. Unless noted, how the calls were made is not given here.

Assays:
[1] = tested on: Wnt5a (protein binding on small-molecule microarray); assay: Wnt5a binders on small-molecule microarray, primary screen, biophysical, 635/667 nm fluorescence (AID 1142); conditions: 635 nm fluorescence, higher = more signal;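 further: fluorescence read at 667 nm with signal to noise per printed feature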
[2] = cell viability in Huh7 cells, primary screen, cytotoxicity control for HCV replication inhibitor project, CellTiter-Glo luminescence, basal, 48 h (AID 1143); conditions: Huh7 HCV replicon, higher = more signal, called active from +8 up or from −8 down;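 further: Huh7 hepatoma cells carrying a hepatitis C replication reporter with no stimulus; test concentration not given here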
[3] = P. aeruginosa biofilm formation inhibitors, primary screen, PAO1 strain, BacTiter-Glo luminescence, LB-PBS (AID 1144); conditions: 12 h, higher = more signal
[4] = CREB reporter modulators without forskolin, primary screen, cell-based, PC12, CRE-LacZ reporter, unstimulated (AID 1145); conditions: no forskolin, luminescence, 4.5 h, higher = more signal, called active from +8 up or from −8 down
[5] = CREB reporter modulators under forskolin, primary screen, cell-based, PC12, CRE-LacZ reporter, forskolin-stimulated (AID 1146); conditions: luminescence, 4.5 h, higher = more signal, called active from +8 up or from −8 down;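 further: PC12 cells with 6xCRE LacZ reporter stimulated by forskolin 10 µM; beta-galactosidase reporter signal reflecting CREB driven transcription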
[6] = molecular target: Streptavidin (Streptomyces avidinii) (UniProt P22629); assay: streptavidin binders on small-molecule microarray, primary screen, artefact control for SMM compound annotation, biophysical, 635/667 nm fluorescence (AID 1147); conditions: streptavidin binding, higher = more signal;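 further: signal reflects streptavidin binding to arrayed compounds as a control protein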
[7] = small-molecule binders of probe aInhba, primary screen, biochemical, small-molecule microarray, 635/667 nm fluorescence (AID 1148); conditions: higher = more signal;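 further: score merges 667nm spot fluorescence with signal-to-noise for antibody binding to printed compounds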
Torsin-1A (Homo sapiens) [8] = molecular target: Torsin-1A (Homo sapiens) (UniProt O14656); assay: torsin A binders from cell lysate, primary screen, small-molecule microarray, wild-type, 635/667 nm (AID 1149); conditions: COS7 hTOR1A-WT lysate, 635 nm fluorescence, higher = more signal
Torsin-1A (Homo sapiens) [9] = molecular target: Torsin-1A (Homo sapiens) (UniProt O14656); assay: small-molecule binders of mutant TOR1A in lysate, primary screen, cell lysate, small-molecule microarray, COS7 lysate, 635/667 nm fluorescence (AID 1150); conditions: COS7 hTOR1A mutant lysate, 635 nm fluorescence, higher = more signal;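 further: score pools 667 nm emission and signal to noise measuring lysate protein binding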
[10] = tested on: Sonic hedgehog protein (Shh); assay: small-molecule binders of Shh protein, primary screen, biochemical, small-molecule microarray, 635/667 nm fluorescence (AID 1151); conditions: small-molecule microarray binding, 635 nm fluorescence; higher = more signal;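 further: Shh protein binding to compounds spotted on small-molecule microarray slides; score combines spot fluorescence intensity with signal-to-noise across triplicate slides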
[11] = E. coli DRC41 culture turbidity changes, primary screen, E. coli filamentation inducer project, strain DRC41, OD650, 48 h (AID 1152);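 further: E. coli MC1000 strain DRC41 lacking acrAB efflux pump and sulA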; conditions: E. coli DRC41 (acrAB sulA), higher = more signal, called active from +8 up or from −8 down
[12] = small-molecule binders of probe aLefty1, primary screen, biochemical, small-molecule microarray, 635/667 nm fluorescence (AID 1153); conditions: higher = more signal;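 further: score merges spot fluorescence with signal-to-noise ratio from the scanned slide images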
[13] = PSAC antagonists in infected red cells, primary screen, cell-based, P. falciparum Indochina, OD700, 1 h (AID 1154); conditions: P. falciparum Indochina infected RBC osmotic lysis, higher = more signal, called active from +8 up or from −8 down
[14] = PSAC antagonists in infected red cells, primary screen, cell-based, P. falciparum Indochina, OD700, 2 h (AID 1155);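 further: lysis reports solute entry through the parasite surface anion channel PSAC; channel blockers reduce lysis of infected cells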; conditions: P. falciparum Indochina infected erythrocytes, osmotic lysis OD700; higher = more signal, called active from +8 up or from −8 down
[15] = osmotic lysis modulators in infected erythrocytes, primary screen, PSAC antagonist project, cell-based, P. falciparum Indochina, OD700, 3 h (AID 1156); conditions: higher = more signal, called active from +8 up or from −8 down
[16] = PSAC antagonists in infected red cells, primary screen, cell-based, P. falciparum Indochina, OD700, 18 h (AID 1157); conditions: P. falciparum Indochina infected erythrocytes, osmotic lysis OD700, 18 h; higher = more signal, called active from +8 up or from −8 down
[17] = modulators of S6 phosphorylation in cells, primary screen, cell-based, A549, cytoblot, luminescence, serum-stimulated (AID 1158); conditions: A549 phospho-S6 cytoblot, 5 h, higher = more signal;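 further: serum-stimulated A549 lung adenocarcinoma cells; signal is phosphorylated S6 detected by cytoblot immunostaining with HRP secondary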
[18] = molecular target: NADPH oxidase 2 (Homo sapiens) (UniProt P04839); assay: NOX2-dependent H2O2 signal modulators, primary screen, NOX inhibitor project, cell-based, HEK293-NOX2, PMA-stimulated, Amplex Red fluorescence (AID 1159); conditions: 45 min, higher = more signal, called active from +8 up or from −8 down; further: test concentration not given here
[19] = molecular target: NADPH oxidase 4 (Homo sapiens) (UniProt Q9NPH5); assay: NOX4-dependent H2O2 signal modulators, primary screen, NOX inhibitor project, cell-based, HEK293-NOX4, tetracycline-induced, Amplex Red fluorescence (AID 1160); conditions: 45 min, higher = more signal, called active from +8 up or from −8 down
[20] = molecular target: NADPH oxidase 5 (Homo sapiens) (UniProt Q96PH1); assay: NOX5-dependent H2O2 signal modulators, primary screen, NOX inhibitor project, cell-based, HEK293-NOX5, Amplex Red fluorescence (AID 1161); conditions: HEK293-NOX5, ionomycin, 45 min, higher = more signal
NADPH oxidase 5 (Homo sapiens), sequence (Q96PH1 whole entry, looked up): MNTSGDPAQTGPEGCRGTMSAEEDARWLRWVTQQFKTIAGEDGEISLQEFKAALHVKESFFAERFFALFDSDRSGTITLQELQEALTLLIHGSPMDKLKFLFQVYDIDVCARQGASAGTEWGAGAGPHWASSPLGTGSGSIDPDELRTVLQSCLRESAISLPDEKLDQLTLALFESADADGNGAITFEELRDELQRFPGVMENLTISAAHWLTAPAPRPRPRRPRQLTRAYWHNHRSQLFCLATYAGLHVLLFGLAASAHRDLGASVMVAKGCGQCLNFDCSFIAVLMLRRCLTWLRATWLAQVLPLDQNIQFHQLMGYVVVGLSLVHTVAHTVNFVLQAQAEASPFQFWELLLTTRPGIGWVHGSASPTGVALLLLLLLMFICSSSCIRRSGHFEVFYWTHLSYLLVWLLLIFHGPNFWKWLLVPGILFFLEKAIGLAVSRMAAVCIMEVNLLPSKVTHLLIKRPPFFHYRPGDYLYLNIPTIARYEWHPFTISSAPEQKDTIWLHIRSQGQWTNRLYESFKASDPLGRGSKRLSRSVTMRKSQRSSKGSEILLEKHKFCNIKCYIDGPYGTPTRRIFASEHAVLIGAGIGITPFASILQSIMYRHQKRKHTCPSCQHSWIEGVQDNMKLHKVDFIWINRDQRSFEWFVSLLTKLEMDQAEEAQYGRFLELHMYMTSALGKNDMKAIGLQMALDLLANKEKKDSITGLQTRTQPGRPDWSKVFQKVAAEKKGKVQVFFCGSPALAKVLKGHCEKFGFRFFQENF

Torsin-1A (Homo sapiens), sequence (O14656 whole entry, looked up): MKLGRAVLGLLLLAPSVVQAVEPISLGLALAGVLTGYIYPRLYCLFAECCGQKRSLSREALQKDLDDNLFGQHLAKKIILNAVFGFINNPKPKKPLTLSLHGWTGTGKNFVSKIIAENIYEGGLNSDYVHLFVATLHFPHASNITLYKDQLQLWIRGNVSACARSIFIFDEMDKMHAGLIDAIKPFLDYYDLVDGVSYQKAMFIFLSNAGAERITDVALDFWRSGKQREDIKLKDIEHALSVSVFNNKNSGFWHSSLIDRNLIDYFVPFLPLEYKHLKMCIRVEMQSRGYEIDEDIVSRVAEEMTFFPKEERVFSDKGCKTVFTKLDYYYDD
NADPH oxidase 2 (Homo sapiens), sequence (P04839 whole entry, looked up): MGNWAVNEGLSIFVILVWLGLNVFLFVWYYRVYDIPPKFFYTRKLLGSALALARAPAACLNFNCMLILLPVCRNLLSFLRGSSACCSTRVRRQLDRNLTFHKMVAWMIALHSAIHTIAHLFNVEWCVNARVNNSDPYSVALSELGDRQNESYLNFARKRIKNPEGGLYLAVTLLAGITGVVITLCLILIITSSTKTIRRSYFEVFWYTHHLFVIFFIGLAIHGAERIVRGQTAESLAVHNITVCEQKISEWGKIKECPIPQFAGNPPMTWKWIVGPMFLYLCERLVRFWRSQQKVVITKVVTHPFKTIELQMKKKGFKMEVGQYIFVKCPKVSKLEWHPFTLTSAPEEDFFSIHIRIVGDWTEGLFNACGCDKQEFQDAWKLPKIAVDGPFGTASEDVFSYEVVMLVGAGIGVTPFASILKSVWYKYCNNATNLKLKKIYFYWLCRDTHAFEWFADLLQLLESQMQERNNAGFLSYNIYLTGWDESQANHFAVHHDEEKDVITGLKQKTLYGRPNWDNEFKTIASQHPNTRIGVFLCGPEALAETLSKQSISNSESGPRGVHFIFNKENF
Streptavidin (Streptomyces avidinii), sequence (P22629 whole entry, looked up): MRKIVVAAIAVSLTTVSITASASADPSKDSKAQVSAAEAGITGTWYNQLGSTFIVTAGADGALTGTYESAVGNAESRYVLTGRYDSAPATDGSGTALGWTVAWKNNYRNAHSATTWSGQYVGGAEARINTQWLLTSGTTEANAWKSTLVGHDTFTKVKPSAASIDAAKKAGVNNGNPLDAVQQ
NADPH oxidase 4 (Homo sapiens), sequence (Q9NPH5 whole entry, looked up): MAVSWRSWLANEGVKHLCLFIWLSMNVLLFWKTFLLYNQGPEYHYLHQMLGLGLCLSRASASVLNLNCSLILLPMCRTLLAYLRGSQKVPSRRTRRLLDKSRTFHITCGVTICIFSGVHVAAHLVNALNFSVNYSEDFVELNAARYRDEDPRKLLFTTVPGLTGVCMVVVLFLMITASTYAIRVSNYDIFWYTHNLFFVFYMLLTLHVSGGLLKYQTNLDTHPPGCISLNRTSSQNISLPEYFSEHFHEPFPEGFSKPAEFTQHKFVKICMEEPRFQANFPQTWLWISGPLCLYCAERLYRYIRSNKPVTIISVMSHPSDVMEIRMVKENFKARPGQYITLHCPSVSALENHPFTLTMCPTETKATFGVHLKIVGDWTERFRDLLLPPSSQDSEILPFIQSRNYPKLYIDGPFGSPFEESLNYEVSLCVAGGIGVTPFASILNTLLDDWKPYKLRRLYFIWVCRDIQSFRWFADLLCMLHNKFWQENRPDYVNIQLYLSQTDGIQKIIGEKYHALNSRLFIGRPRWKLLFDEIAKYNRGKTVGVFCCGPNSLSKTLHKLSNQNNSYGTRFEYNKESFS

Row | Compound | composite z-score [1] | z-score [2] | z-score [3] | z-score [4] | z-score [5] | composite z-score [6] | composite z-score [7] | composite z-score (Torsin-1A (Homo sapiens) [8]) | composite z-score (Torsin-1A (Homo sapiens) [9]) | composite z-score [10] | z-score [11] | composite z-score [12] | z-score [13] | z-score [14] | z-score [15] | z-score [16] | z-score [17] | z-score [18] | z-score [19] | z-score [20]
1 | C=C(/C(=C/C[C@H](OC(=O)c1ccncc1)c1cccc(OCCO)c1)c1cnc2ccccc2c1)C(C)C | 0.518 | -7.81 (inactive) | 0.503 (inactive) | 30.3 (active) | -0.386 (inactive) | 0.929 | -0.05 | -0.382 | -0.22 | 2.23 | -0.599 (inactive) | -0.0046 | 6.01 (inactive) | 2.44 (inactive) | -2.09 (inactive) | 0.626 (inactive) | -0.787 | -4.67 (inactive) | -0.946 (inactive) | -1.49
2 | C=C[C@@H](OC)[C@H](OC(=O)Nc1ccc(SC)cc1)c1ccc(OCCO)cc1 | 0.502 | -2.53 (inactive) | -0.918 (inactive) | 9.77 (active) | 0.136 (inactive) | 0.22 | -0.071 | 0.615 | 0.8 | 1.2 | -3.28 (inactive) | 0.137 | 26.7 (active) | 16.4 (active) | 2.11 (inactive) | 1.78 (inactive) | 0.285 | 0.403 (inactive) | 0.357 (inactive) | 0.00434
3 | CCC(CC)C(O)C1C=CC2C(=O)N(c3ccccc3)C(=O)C2N1Nc1ccc([N+](=O)[O-])cc1 (stereo not given) | 0.205 | 0.0373 (inactive) | -0.639 (inactive) | -0.62 (inactive) | -0.68 (inactive) | 0.754 | 0.124 | 0.273 | 0.427 | 0.179 | -0.639 (inactive) | 0.342 | 6.6 (inactive) | 0.997 (inactive) | 0.136 (inactive) | 0.507 (inactive) | -0.469 | -0.272 (inactive) | -0.44 (inactive) | -1.03
4 | COCCOC(=O)N1C(=O)[C@@]2(c3cc(C#Cc4ccc(OC)cc4)ccc31)[C@H](C(=O)NC[C@H](O)c1ccccc1)[C@H]1C(=O)O[C@H](c3ccccc3)[C@H](c3ccccc3)N1[C@@H]2c1ccc(OCCO)cc1 | 0.76 | -5.48 (inactive) | -1.73 (inactive) | -1.42 (inactive) | -0.544 (inactive) | 0.277 | 0.0184 | 0.161 | 0.963 | 1.62 | 1.34 (inactive) | 0.179 | 5.02 (inactive) | 1.45 (inactive) | -0.191 (inactive) | 0.312 (inactive) | 2 | -0.756 (inactive) | -2.17 (inactive) | -2.61
5 | COC(=O)[C@@]1(Cc2ccccc2)[C@H]2c3cc(C(=O)N(C)C)n(CCn4cc([N+](=O)[O-])nc4C)c3C[C@H]2CN1C(=O)c1ccccc1 | 0.192 | -0.65 (inactive) | 0.331 (inactive) | -0.379 (inactive) | 1.45 (inactive) | 0.287 | -0.147 | 0.614 | 0.464 | 0.383 | -0.566 (inactive) | 0.0249 | -0.25 (inactive) | -0.949 (inactive) | -0.513 (inactive) | -0.956 (inactive) | 1.18 | 0.635 (inactive) | 1.24 (inactive) | -1.65
